Source: PubChem BioAssay (several laboratories)
Mdm2-MdmX inh: inhibitors of human Mdm2-MdmX association, primary screen, cell-based, luminescence, split luciferase, SaOS-2, uHTS; Protein Mdm4 (Homo sapiens) + E3 ubiquitin-protein ligase Mdm2 (Homo sapiens), …; SaOS-2 split-luciferase Mdm2/MdmX complementation; inhibition, % at 8 µM; 330,000 compounds, 3% hits; AID 485346, 2010;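 active = inhibition of at least 50% at 8 µM in the primary screen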
697 NFkB inh: inhibitors of PMA/ionomycin-induced NF-kB reporter, 697 cells, primary screen, B-cell NF-kB inhibitor project, cell-based, luminescence, uHTS | 697 B-cell NF-kB luciferase reporter, 16 h | inhibition, % at 4 µM | 330,000 compounds, 0.33% hits | AID 435022, 2010; in the data active = inhibition above about 35%
Beta apoptosis: inhibitors of cytokine-induced beta cell apoptosis, primary screen, luminescence; INS-1E cytokine-induced death, ATP luminescence, 48 h; percent of positive-control rescue, neutral wells zero; protection from apoptosis, % (test concentration not listed); 300,000 compounds, 0.8% hits;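 active = Every replicate reaches about 75%, or at least half do and their mean reaches it too, limit read from the data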;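 also: 0% = cytokine-treated negative control wells and 100% = positive control rescue; higher means more ATP so stronger rescue from cytokine killing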
Jurkat NFkB inh: inhibitors of induced NF-kB luciferase reporter, primary screen, TCR NF-kB activation inhibitor project, cell-based, luminescence, uHTS | inhibition, % at 4 µM | Jurkat, PMA/ionomycin-induced NF-kB luciferase reporter | 330,000 compounds, 0.53% hits; in the data active = inhibition above about 50%
Gli-Sufu block: Gli-Sufu pathway antagonists, primary screen, luciferase luminescence, Sufu-KO-LIGHT cells, uHTS; Sufu-KO-LIGHT fibroblasts, Gli luciferase reporter luminescence; inhibition, % at 5 µM; 340,000 compounds, 0.74% hits; AID 588413, 2011;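 active = inhibition above about 55%, limit read from the data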;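 also: 0% = DMSO-treated cells and 100% = wells with medium but no cells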
Mdm2-MdmX conf: Mdm2-MdmX complex disruptors, retested hits, confirmation, luminescence, single concentration. Mdm2-MdmX binding, luminescent assay. inhibition, % at 8 µM. shares compounds with Mdm2-MdmX inh. 10,000 compounds, 55% hits. AID 489028, 2010; in the data active = inhibition above about 40%
Full FLuc ctr: full-length luciferase signal inhibition, confirmation, counter-screen for Mdm2/MdmX interaction inhibitor project, cell-based, single concentration, SaOS-2. shares compounds with Mdm2-MdmX inh. SaOS-2 full-length luciferase counterscreen, luminescence. inhibition, % at 8 µM. AID 504607, 2011. 6,200 compounds, 77% hits;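 active = mean inhibition at 8 µM reaching about 37%, which flags the compound as non-specific, limit read from the data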;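 also: p53-null SaOS-2 cells with luciferase driven by a doxycycline-inducible promoter; compound on cells about two nights before reading with doxycycline added after day one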
An asterisk follows results filed as active; nt = no result given. Rows were chosen to be rich in hits. Some 4% of all compounds tested hit in one or more screens of this group.

SMILES	Mdm2-MdmX inh	697 NFkB inh	Beta apoptosis	Jurkat NFkB inh	Gli-Sufu block	Mdm2-MdmX conf	Full FLuc ctr
O=C(COc1ccc(S(=O)(=O)N2CCCCC2)cc1)Nc1ccccc1F	18	4	-8	-14	0	nt	nt
Cc1ccc(N(C)S(=O)(=O)c2cc(-c3cnc(C4CC4)o3)ccc2C)cc1	40	-10	2	15	-5	nt	nt
COc1ccc(N=c2oc3c(OC)cccc3cc2C(=O)NCc2ccco2)c(OC)c1	68*	5	29	-4	14	-10	nt
COc1ccc(N=C2S/C(=C\c3ccc(OCC(=O)O)cc3)C(=O)N2CCc2c[nH]c3ccccc23)cc1	1	9	nt	-1	-4	nt	nt
O=C(COc1ccc2c(c1)OCO2)Nc1ccc2c(c1)oc1ccccc12	50*	-72	1	6	-5	-19	nt
COC(=O)c1cccc(NC(=O)c2cccnc2)c1	3	-1	-2	1	23	nt	nt
O=C1C(=O)N(c2nccs2)C(c2ccccc2)/C1=C(\O)c1ccc2c(c1)OCCO2 (centres undefined)	74*	26	-6	3	nt	88*	21
Cc1cccc(NC(=O)c2cc(-c3cc(C)ccc3O)n[nH]2)c1	-72	-120	-7	-82	-47	nt	nt
CCOc1ccc(/C=N/n2c(C3CCCCC3)n[nH]c2=S)cc1	3	-16	-1	-4	-2	nt	nt
CCOc1ccc(-n2c(N)c(-c3nc4ccccc4n3C)c3nc4ccccc4nc32)cc1	63*	-24	5	12	12	59*	66*
Cc1cc(NC(=O)c2c(F)cccc2F)n(-c2nc3ccccc3[nH]2)n1	53*	4	36	10	27	27	nt
CC(=O)NC(Cc1ccccc1F)C(=O)NC1CCN(S(=O)(=O)c2ccccc2)CC1 (centres undefined)	13	5	nt	-9	-20	nt	nt
CCN(CC)C(=O)Cn1cnc2sc(C(=O)N3CCN(c4ccc(F)cc4)CC3)c(C)c2c1=O	17	0	nt	-2	-12	nt	nt
CC(=O)c1cnc2nc(SCc3ccc(Cl)cc3)nn2c1C	1	3	0	-8	-23	nt	nt
COc1ccc(C(CCNCc2ccc(OC(C)C)cc2)C(C)C)cc1 (centres undefined)	85*	-9	57	28	-5	39	71*
COC(=O)CSc1nc2cc(C)cc(C)c2cc1C#N	-118	15	-5	-61	-10	nt	nt
CN(C)c1ccc(CNCCC(Cc2ccccc2)c2ccco2)cc1 (centres undefined)	52*	-2	30	10	3	30	nt
O=C(NNC(=O)C(c1ccccc1)c1ccccc1)c1ccccn1	66*	13	70	14	24	66*	42*
Cc1c(C(=O)N2CCN(c3ccc(F)cc3)CC2)sc2ncnc(N3CCN(c4ccccn4)CC3)c12	53*	-12	11	-25	11	29	61*
Cc1ccc2c(c1)N(CC(=O)NCCCN1CCOCC1)C(=O)c1cccnc1O2	1	-2	-1	11	4	nt	nt
COc1ccc(C(=O)c2sc3nc(-c4ccccc4)ccc3c2N)cc1	-11	-40	-2	-15	-4	nt	nt
CCCN(CC(=O)Nc1ccccc1OC)C(=O)CCC(=O)c1ccc(Cl)s1	8	-7	5	5	-1	nt	nt
O=C(CNC(=O)C1COc2ccccc2O1)N/N=C/c1ccc(O)cc1O (centres undefined)	51*	-6	20	16	4	38	71*
COc1ccc(NC(=O)Nc2ccc3c(c2)N(C)C(=O)CS3)cc1Cl	59*	-34	nt	-6	13	42*	53*
Cc1ccc(N(Cc2ccco2)C(=O)c2ccc(N3CCCCC3)c([N+](=O)[O-])c2)cc1	54*	-35	29	-33	18	29	nt
SMILES	Mdm2-MdmX inh	697 NFkB inh	Beta apoptosis	Jurkat NFkB inh	Gli-Sufu block	Mdm2-MdmX conf	Full FLuc ctr
O=c1c2c3c(sc2ncn1/N=C/c1ccc([N+](=O)[O-])o1)CCCC3	58*	-50	21	34	10	43*	57*
COc1ccc(OC)c(Nc2nc(N)c([N+](=O)[O-])c(NCc3ccccc3)n2)c1	85*	-9	12	4	16	22	nt
Cc1cc(NC(=O)COC(=O)c2ccccc2S(=O)(=O)N(C)c2ccccc2)no1	96*	-88	-10	-83	0	72*	43*
CCOC(=O)c1c(NC(=O)CSc2nnc(-c3c[nH]c4ccccc34)n2CCOC)sc2c1CCCCC2	56*	-15	32	6	-2	17	nt
Cc1cccc(NC(=O)CSc2nc(NS(=O)(=O)c3ccccc3)cc(=O)[nH]2)c1	-11	1	-4	17	-20	nt	nt
COc1ccc(/C=C/C(=O)O)cc1S(=O)(=O)NC1CCS(=O)(=O)C1 (centres undefined)	20	7	0	3	-10	nt	nt
C=CC(=O)Nc1cccc(Oc2ncnc3[nH]cc(-c4cnc5ccccc5c4)c23)c1	93*	18	-53	-3	-16	79*	59*
Cn1cccc1-c1cc(C(=O)N/N=C/c2ccc([N+](=O)[O-])cc2)[nH]n1	41	22	15	-15	2	nt	nt
COc1ccccc1NC(=O)c1ccccc1C(=O)Nc1ccccc1OC	17	4	-4	4	-6	nt	nt
COc1ccc(Cn2c(SCc3cc(C)ccc3C)nc3cc(OC)c(OC)cc3c2=N)cc1	84*	-17	105*	44	18	100*	51*
CCc1ccc2nc(N(CCCN(C)C)C(=O)c3ccc(S(=O)(=O)N4CCc5ccccc5C4)cc3)sc2c1	99*	-54	30	-9	-19	5	nt
O=C(CCNC(=O)c1ccc(Br)cc1)NCc1ccncc1	11	2	0	6	-6	nt	nt
C[C@H](NC(=O)c1nc[nH]c1C(=O)N[C@@H](Cc1ccccc1)C(=O)OC(C)(C)C)c1ccccc1	50*	3	-9	-6	-4	-4	nt
N#CCCn1cc(/C=C2\NC(=S)N(c3ccccc3)C2=O)c(-c2ccc(-c3ccccc3)cc2)n1	63*	7	6	0	32	19	nt
COc1ccc(-c2coc3cc(OC(C)=O)ccc3c2=S)cc1	nt	nt	nt	nt	-57	nt	nt
Cc1[nH]c2ccccc2c1NC(=O)CN1CCN(C(=O)c2ccco2)CC1	-13	-6	-3	12	21	nt	nt
CCCCCCCCCCOC(=O)Cn1c(COc2ccc(Cl)cc2)[n+](C)c2ccccc21	78*	-1	122*	33	68*	74*	59*
COc1ccc(C2=Nn3c(nnc3-c3cc(C)[nH]n3)SC2)cc1	60*	29	-2	11	12	41*	100*
